Inconclusive results are not listed. Unless noted, calls come from the whole dose curve; as a rule, active = well fitted curve in either direction with a large enough effect (not every such curve was filed as active); inconclusive = small, poorly fitted or top-dose-only effect, or another doubt; inactive = flat fitted curve, though single readings scatter.
Experiments:
[1] = AP1 Signaling Pathway (AID 357); settings: ME-180 AP-1-bla reporter, EGF-induced, beta-lactamase ratio, 5 h; at 17.2 µM (top of the series) unless noted;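 note: ME-180 reporter cells stimulated with EGF at its EC50 level; % is set by controls: 0 for no effect and ±100 for the full control effect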
In short: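 In this screen, ME-180 cells in Opti-MEM with 0.5% dialyzed FBS received EC50 EGF and compound titrations for 5 h. AP-1 reporter beta-lactamase was detected via CCF4 ratio, giving AC50 for positive and negative modulators.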

[2] = NFAT Signaling Pathway (AID 444); settings: Jurkat NFAT-bla M1, carbachol, beta-lactamase ratio, 5 h; at 17.2 µM (top of the series) unless noted;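 note: carbachol stimulus at about its EC50 of 1 µM final; % is set by controls: 0 for no effect and ±100 for the full control effect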
In short: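 Read-out: CCF4 FRET ratio (460 nm/530 nm) after 1 h RT dye loading, used for %activity and AC50 from titration series. Cells: Jurkat NFAT-β-lactamase/M1 line, treated with compound plus 1 uM carbachol for 5 h, 37 °C.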

[3] = Stat Signaling Pathway (AID 446); settings: ME-180 (cervical carcinoma) SIE beta-lactamase reporter, IL-6 stimulated, 5 h; at 17.2 µM (top of the series) unless noted;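 note: ME-180 cervical cancer cells given 40 pM IL-6 alongside compound; SIE-controlled beta-lactamase reporter measured as 460/530 nm FRET emission ratio; % is set by controls: 0 for no effect and ±100 for the full control effect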
In short: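 Emission at 460 and 530 nm (excitation 405 nm) reports SIE-controlled beta-lactamase in ME-180 cells. Cells received compound with 40 pM IL-6 for 5 hrs at 37 C; data scaled between 300 pM IL-6 and 125 nM JAK-inhibitor controls.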

[4] = biological target: Glucocorticoid receptor (Homo sapiens) (UniProt P04150); test: GR-GFP Redistribution (AID 450;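 active = compounds whose dose series gives a full or clear partial fitted curve of increased nuclear translocation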; note: potency is the fitted concentration of half-maximal effect)
Glucocorticoid receptor (Homo sapiens), sequence (P04150 whole entry, looked up): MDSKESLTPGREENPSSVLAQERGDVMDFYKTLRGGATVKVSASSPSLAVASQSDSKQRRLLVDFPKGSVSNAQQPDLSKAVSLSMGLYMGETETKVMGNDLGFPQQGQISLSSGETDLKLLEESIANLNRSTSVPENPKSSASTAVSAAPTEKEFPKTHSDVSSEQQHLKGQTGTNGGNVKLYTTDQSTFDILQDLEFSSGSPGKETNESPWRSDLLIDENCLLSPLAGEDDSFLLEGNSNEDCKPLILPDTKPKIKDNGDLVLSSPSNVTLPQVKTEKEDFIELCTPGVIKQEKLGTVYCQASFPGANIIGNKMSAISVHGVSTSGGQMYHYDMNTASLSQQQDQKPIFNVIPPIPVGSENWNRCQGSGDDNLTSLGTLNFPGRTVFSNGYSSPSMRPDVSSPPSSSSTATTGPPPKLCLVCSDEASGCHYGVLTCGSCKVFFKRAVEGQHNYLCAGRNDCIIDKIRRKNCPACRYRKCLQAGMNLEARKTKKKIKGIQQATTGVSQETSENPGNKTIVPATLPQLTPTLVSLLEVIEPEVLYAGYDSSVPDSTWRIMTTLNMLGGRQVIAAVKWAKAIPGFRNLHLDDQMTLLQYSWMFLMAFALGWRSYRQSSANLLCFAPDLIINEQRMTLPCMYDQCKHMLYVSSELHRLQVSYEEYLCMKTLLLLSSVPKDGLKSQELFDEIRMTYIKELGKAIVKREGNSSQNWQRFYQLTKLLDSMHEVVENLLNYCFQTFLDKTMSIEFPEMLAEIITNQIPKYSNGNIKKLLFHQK

CCOc1cccc(-c2nnc3sc(-c4cccs4)nn23)c1
inactive: activity change, negative = inhibition [1] -12.6% | activity change, negative = inhibition [2] -10.8% | activity, negative = inhibition [3] 5.52% | Potency [4] > 20.6 µM

O=C(COc1ccc(Cl)cc1)Nc1ccccc1CO
inactive: activity change, negative = inhibition [1] 6.8% | activity change, negative = inhibition [2] 6.35% | activity, negative = inhibition [3] 0.225% | Potency [4] > 20.6 µM

COC(=O)c1cc(S(=O)(=O)N2CCOCC2)c(N2CCOCC2)cc1N1CCOCC1
inactive: activity change, negative = inhibition [1] -1.61% | activity change, negative = inhibition [2] 5.16% | activity, negative = inhibition [3] 5.81% | Potency [4] > 20.6 µM

CCC(NC(=O)Nc1ccc(O)cc1)(C(F)(F)F)C(F)(F)F
inactive: activity change, negative = inhibition [1] -8.11% | activity change, negative = inhibition [2] 8.99% | activity, negative = inhibition [3] -7.48% | Potency [4] > 20.6 µM

Oc1oc(-c2ccccc2)nc1C=NCc1ccncc1
inactive: activity change, negative = inhibition [1] 1.8% | activity change, negative = inhibition [2] -8.61% | activity, negative = inhibition [3] 22.7% | Potency [4] > 20.6 µM

COc1cc(-c2nn3c(-c4ccco4)nnc3s2)cc(OC)c1OC
inactive: activity change, negative = inhibition [1] -2.59% | activity change, negative = inhibition [2] -0.323% | activity, negative = inhibition [3] -1.97% | Potency [4] > 20.6 µM

CNc1nc(C)c(C#N)cc1C(C)=O
inactive: activity change, negative = inhibition [1] -13.3% | activity change, negative = inhibition [2] -1.5% | activity, negative = inhibition [3] -6.02% | Potency [4] > 20.6 µM

COc1ccc2[nH]c(C)c(C(=O)CN3CCOCC3)c2c1
inactive: activity change, negative = inhibition [1] 12.7% | activity change, negative = inhibition [2] -9.22% | activity, negative = inhibition [3] -2.66% | Potency [4] > 20.6 µM

O=C(O)c1ccc(COc2c(F)c(F)c(F)c(F)c2F)o1
inactive: activity change, negative = inhibition [1] 4.64% | activity change, negative = inhibition [2] -0.748% | activity, negative = inhibition [3] -10.8% | Potency [4] > 20.6 µM

CCOc1cccc(-c2nnc3sc(-c4ccco4)nn23)c1
inactive: activity change, negative = inhibition [1] -1.16% | activity change, negative = inhibition [2] 18.2% | activity, negative = inhibition [3] -18.8% | Potency [4] > 20.6 µM

COc1cccc(C2=CC(c3ccccc3)n3ncnc3N2)c1 (stereo not given)
inactive: activity change, negative = inhibition [1] -21.4% | activity change, negative = inhibition [2] -15.1% | activity, negative = inhibition [3] -5.76% | Potency [4] > 20.6 µM

CCOC(=O)CNS(=O)(=O)c1cc(-c2nn(C)c(=O)c3ccccc23)ccc1C
inactive: activity change, negative = inhibition [1] 7.12% | activity change, negative = inhibition [2] -12.6% | activity, negative = inhibition [3] -5.95% | Potency [4] > 20.6 µM

Cn1nnnc1SCC(=O)NCC(=O)c1ccccc1
inactive: activity change, negative = inhibition [1] -2.72% | activity change, negative = inhibition [2] 2.64% | activity, negative = inhibition [3] 0.0289% | Potency [4] > 20.6 µM

CCOC(=O)C1=C(C)NC(=O)NC1c1ccc2c(c1)OCO2 (stereo not given)
inactive: activity change, negative = inhibition [1] -4.59% | activity change, negative = inhibition [2] -26.9% | activity, negative = inhibition [3] -3.46% | Potency [4] > 20.6 µM

CN1CCc2c(C#N)c(N3CCCCC3)nc(N3CCOCC3)c2C1
inactive: activity change, negative = inhibition [1] 1.28% | activity change, negative = inhibition [2] 20.7% | activity, negative = inhibition [3] 10.9% | Potency [4] > 20.6 µM

CCOC(=O)c1[nH]c2ccc(C)cc2c1N
inactive: activity change, negative = inhibition [1] -6% | activity change, negative = inhibition [2] -1.75% | activity, negative = inhibition [3] -1.27% | Potency [4] > 20.6 µM

COC(=O)c1ccc(CSc2nc(N3CCOCC3)c3c(c2C#N)CC(C)(C)OC3)o1
inactive: activity change, negative = inhibition [1] -9.04% | activity change, negative = inhibition [2] -8.92% | activity, negative = inhibition [3] 20% | Potency [4] > 20.6 µM

CCOC(=O)c1c(CN2CCCCC2)oc2ccc(OC)cc12
inactive: activity change, negative = inhibition [1] 21.2% | activity change, negative = inhibition [2] 14.1% | activity, negative = inhibition [3] 0.706% | Potency [4] > 20.6 µM

COc1cc(C(=O)Nc2ccccn2)cc(OC)c1OC
inactive: activity change, negative = inhibition [1] 1.72% | activity change, negative = inhibition [2] 12% | activity, negative = inhibition [3] 25.9% | Potency [4] > 20.6 µM

Cn1c(=O)c2c(nc(NCc3ccc4c(c3)OCO4)n2Cc2ccccc2)n(C)c1=O
inactive: activity change, negative = inhibition [1] -13.1% | activity change, negative = inhibition [2] 6.4% | activity, negative = inhibition [3] -25% | Potency [4] > 20.6 µM

O=C(O)CC(C(=O)N(c1ccccc1)c1ccccc1)N1CCOCC1 (stereo not given)
inactive: activity change, negative = inhibition [1] -5.33% | activity change, negative = inhibition [2] -0.593% | activity, negative = inhibition [3] 8.75% | Potency [4] > 20.6 µM

C=CCn1c(C2CC(=O)N(c3ccc(C)cc3)C2)nc2ccccc21 (stereo not given)
inactive: activity change, negative = inhibition [1] -0.041% | activity change, negative = inhibition [2] 5.1% | activity, negative = inhibition [3] 5.25% | Potency [4] > 20.6 µM

OCCN=C(c1ccccc1)C12CN3CN(CN(C3)C1)C2
inactive: activity change, negative = inhibition [1] 6.77% | activity change, negative = inhibition [2] -21.4% | activity, negative = inhibition [3] 3.31% | Potency [4] > 20.6 µM

COC(=O)CSc1nc(N)nc(C)c1Br
inactive: activity change, negative = inhibition [1] 5.47% | activity change, negative = inhibition [2] 1.04% | activity, negative = inhibition [3] 2.44% | Potency [4] > 20.6 µM

Clc1cccc(-c2nn3c(-c4cccc(Cl)c4)nnc3s2)c1
inactive: activity change, negative = inhibition [1] -10.3% | activity change, negative = inhibition [2] 1.34% | activity, negative = inhibition [3] 2.11% | Potency [4] > 20.6 µM
